Test [1] deals with Calcium and integrin-binding protein 1 (Homo sapiens) (UniProt Q99828). The experiment in a line: Primary qHTS for Identification of Calcium Integrin Binding Protein 1 (CIB1) Competitor (AID 1508620). Also: top concentration of the series differs between compounds. The essentials: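 CIB1-GST (1 uM final) and compound incubated 15 min at room temperature before adding FITC-alphaIIb peptide tracer (100 nM final). Competition for binding read by fluorescence polarization (ex 480, em 540) after another 15 min at room temperature.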
Calcium and integrin-binding protein 1 (Homo sapiens), sequence (Q99828 whole entry, looked up): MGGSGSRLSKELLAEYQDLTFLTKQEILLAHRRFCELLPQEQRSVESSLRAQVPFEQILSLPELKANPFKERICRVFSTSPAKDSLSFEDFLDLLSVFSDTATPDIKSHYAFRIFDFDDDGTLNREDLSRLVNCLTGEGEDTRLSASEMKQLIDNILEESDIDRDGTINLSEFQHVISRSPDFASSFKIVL
For orientation: Quantitative high-throughput screening tests each substance at several concentrations.

The target is the same in test [2]. Description: Confirmatory qHTS for Identification of Calcium Integrin Binding Protein 1 (CIB1) Competitor (AID 1508617). Also: potency is read from the fitted curve at half-maximal effect; nearly all actives have a fitted effect of over 65% in size. The essentials: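 Compounds at up to 114 uM final met 1 uM GST-tagged CIB1 for 15 min at room temperature (HEPES pH 7.4, 5 mM CaCl2). FITC-labelled alphaIIb peptide, 100 nM, added; polarization read after 15 min more.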
Test [3] in a line: qHTS to identify inhibitors of the type 1 interferon - major histocompatibility complex class I in skeletal muscle: primary screen against the NCATS Mechanism Interrogation Plate v5.0 (MIPE) Libary (AID 1347411). Also: nearly all actives have a fitted effect of over 65% in size. Also: potency is read from the fitted curve at half-maximal effect. An outline of the steps:
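Luminescence from HiBiT-tagged endogenous HLA-B*08:01 served as the MHC class I read-out. CRISPR-engineered C25cl48 human myoblasts received 4.0 ng/ml IFN-beta plus compound for 24 hrs, with an 11-point, 1:3 series topping at 46 uM final.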

The nature of test [4]: Primary qHTS for inhibitors of La Crosse Virus (LACV) - induced cell death in SH-SY5Y cells (AID 1508616).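 Also: top concentration of the series differs between compounds; higher means more rescue of cells from virus-induced death.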 An outline of the steps: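 Protection against LACV-induced cell death is scored in SH-SY5Y cells exposed to compounds and virus (0.01 MOI) for 6 days. Data normalized to virus-infected DMSO wells and virus-free DMSO wells.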
Test [5] addresses Protein phosphatase 1D (Homo sapiens) (UniProt O15297). Description: RapidFire Mass Spectrometry qHTS Assay for Modulators of WT P53-Induced Phosphatase 1 (WIP1) (AID 1347424).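 Also: amount of dephosphorylated VEPPL-S-QETFS peptide product formed by WIP1; series mostly up to about 63 µM.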 An outline of the steps: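 10 nM WIP1 + cpd, 1 h RT; + 2 uM VEPPL-pS-QETFS, 5 min RT; stop 0.5% formic acid; labelled product standard 1 uM; RapidFire MS. Buffer 50 mM Tris pH 7.5, 30 mM MgCl2, 1 mM TCEP.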

Test [6] shares this target. Description: Rhodamine-PBP qHTS Assay for Modulators of WT P53-Induced Phosphatase 1 (WIP1) (AID 1347425). An outline of the steps:
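The read-out is the change in Rhodamine-PBP fluorescence (f1 - f0, ex 525/em 598 nm) as Pi is released, read each minute for 11 min. Final reaction: 5 nM WIP1, 10 uM phosphopeptide VEPPL-pS-QETFS, 10 uM Rh-PBP, 50 mM Tris-HCl pH 7.5, 30 mM MgCl2. Compound was preincubated with enzyme for 1 hour at room temperature.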

Test [7] deals with Single-stranded DNA cytosine deaminase (Homo sapiens) (UniProt Q9GZX7). Description: Validation qHTS assay for inhibitors of Activation Induced Cytidine Deaminase (AID): AID signal (AID 1347429). An outline of the steps: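 Fluorescence at 540 nm excitation and 590 nm emission reports ssDNA cytosine deamination by AID, with UDG in the same well. Compound-treated reactions ran 4 hr at room temperature with DJC20/DJC23 substrate, followed by 30 min NaOH treatment.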
Single-stranded DNA cytosine deaminase (Homo sapiens), sequence (Q9GZX7 whole entry, looked up): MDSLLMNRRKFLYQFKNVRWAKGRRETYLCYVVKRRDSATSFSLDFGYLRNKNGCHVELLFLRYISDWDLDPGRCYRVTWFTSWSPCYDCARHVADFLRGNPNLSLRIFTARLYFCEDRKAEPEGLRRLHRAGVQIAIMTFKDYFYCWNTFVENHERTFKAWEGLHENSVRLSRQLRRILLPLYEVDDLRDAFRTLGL

Inconclusive results are not listed. Entries that show only a call come without a potency. Calls of active or inactive are those of the source. Calls follow the shape of the dose curve; as a rule, active = well fitted curve in the direction sought with a large enough effect; inconclusive = small, poorly fitted or top-dose-only effect, or another doubt; inactive = no such curve, though single readings can be large; an effect the other way counts as inactive or inconclusive.

Protein phosphatase 1D (Homo sapiens), sequence (O15297 whole entry, looked up): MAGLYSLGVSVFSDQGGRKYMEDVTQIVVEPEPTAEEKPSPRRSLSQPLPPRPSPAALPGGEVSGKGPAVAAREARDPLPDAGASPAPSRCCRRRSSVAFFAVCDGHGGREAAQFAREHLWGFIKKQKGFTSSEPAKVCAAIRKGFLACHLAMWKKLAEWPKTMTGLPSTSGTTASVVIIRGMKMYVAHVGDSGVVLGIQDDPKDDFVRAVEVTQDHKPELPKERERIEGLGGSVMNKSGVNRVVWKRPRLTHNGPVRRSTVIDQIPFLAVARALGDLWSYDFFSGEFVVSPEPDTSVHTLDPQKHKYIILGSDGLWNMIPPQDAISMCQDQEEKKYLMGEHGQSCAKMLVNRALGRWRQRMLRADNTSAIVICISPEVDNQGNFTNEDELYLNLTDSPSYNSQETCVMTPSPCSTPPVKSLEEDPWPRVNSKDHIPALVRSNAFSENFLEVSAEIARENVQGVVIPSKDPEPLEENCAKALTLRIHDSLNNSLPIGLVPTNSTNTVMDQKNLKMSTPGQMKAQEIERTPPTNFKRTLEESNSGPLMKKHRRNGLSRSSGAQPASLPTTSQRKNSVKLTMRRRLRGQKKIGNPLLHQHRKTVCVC

Turning to `O=C(CCc1ccc(O)cc1)c1c(O)cc(O)cc1O[C@@H]1O[C@H](CO)[C@H](O)[C@H](O)[C@H]1O`, in test [1], the Potency entry is “inactive”.

`CCc1ccc(C=C2SC(=S)NC2=O)cc1`: in test [2], the Potency is 8.91 µM (active).

For `NC(=O)[C@@H](CCC(F)(F)F)N(Cc1ccc(-c2ncon2)cc1F)S(=O)(=O)c1ccc(Cl)cc1`, the Potency result in test [3] and in test [1] was “inactive” in each case.

With `O=c1c(-c2ccc(O)cc2)coc2cc(O)ccc12`, the call in test [4] was inactive. Also, in test [1], the Potency result was “inactive”.

As for `O=C1NC(=O)C(=Cc2cccc(C(F)(F)F)c2)S1`, the Potency result in test [1] was “inactive”.

On to `CC(C)OC(=O)C(C)(C)Oc1ccc(C(=O)c2ccc(Cl)cc2)cc1`, for which the result in test [5] and in test [6] was inactive. Further, the Potency result in test [7] was “inactive”.

Take `CCC(=O)O[C@]1(C(=O)CO)CC[C@H]2[C@@H]3CCC4=CC(=O)CC[C@]4(C)[C@@H]3CC[C@@]21C`: in test [1], the Potency result is “inactive”.

For `Clc1cc(Cl)cc(CNc2ncncc2-c2ccc3c(c2)OCO3)c1`, the Potency result in test [1] was “inactive”.

For `COc1ccc(-c2coc3cc(O)ccc3c2=O)cc1`, the Potency result in test [1] is “inactive”.

In the case of `O=C1c2c(O)cc(O)cc2O[C@H](c2cc(O)c(O)c(O)c2)[C@H]1O`, in test [1], the Potency result was “inactive”.

As to `CC(C)OC(=O)CCCC=CC[C@@H]1[C@H](C=C[C@@H](O)COc2cccc(C(F)(F)F)c2)[C@H](O)C[C@@H]1O`, the Potency entry in test [1] is “inactive”.

For the molecule `O=c1cc(-c2cccc3c2Sc2ccccc2S3)oc(N2CCOCC2)c1`, the Potency entry in test [3] and in test [1] was “inactive” in each case.

Consider `Cn1c(N2CCCCS2(=O)=O)nc(C(=O)NCc2ccc(F)cc2)c(O)c1=O`, for which, in test [1], the Potency entry was “inactive”.

Take `COC(=O)N[C@H](C(=O)N1CCC[C@@H]1c1ncc(-c2ccc(-c3ccc(-c4cnc([C@@H]5CCCN5C(=O)[C@@H](NC(=O)OC)C(C)C)[nH]4)cc3)cc2)[nH]1)C(C)C`: the Potency result in test [1] is “inactive”.

As to `O=C(O)c1ccc(-c2cc3cccnc3c(-c3ccc4nonc4c3)n2)cc1`, the Potency entry in test [1] is “inactive”.

Turning to `Cc1ccc(F)c(NC(=O)Nc2ccc(-c3cccc4[nH]nc(N)c34)cc2)c1`, the Potency entry in test [1] is “inactive”.

`NS(=O)(=O)c1ccc(NC2=CC(=O)c3ccccc3C2=O)cc1`: in test [1], the Potency result was “inactive”.

On to `CC[C@@H]1C=C(C)C[C@H](C)C[C@H](OC)[C@H]2O[C@@](O)(C(=O)C(=O)N3CCCC[C@@H]3C(=O)O[C@H](C(C)=C[C@@H]3CC[C@H](Cl)[C@H](OC)C3)[C@H](C)[C@@H](O)CC1=O)[C@H](C)C[C@H]2OC`, for which the Potency entry in test [1] is “inactive”.

On to `O=C1Nc2ccc(Cl)cc2C(C#CC2CC2)(C(F)(F)F)O1` (configuration not stated), for which the Potency result in test [1] was “inactive”.

On to `CC(C)(C)OC(=O)N[C@H]1CCCCCC=C[C@@H]2C[C@@]2(C(=O)NS(=O)(=O)C2CC2)NC(=O)[C@@H]2C[C@@H](OC(=O)N3Cc4cccc(F)c4C3)CN2C1=O`, for which the Potency result in test [3] and in test [1] was “inactive” in each case.

Turning to `CCNc1cc(NC2CCC(O)CC2)nc(Nc2ccc3c(ccn3Cc3ccccc3)c2)n1` (configuration not stated), the Potency entry in test [3] and in test [1] was “inactive” throughout.

Take `CC(C)(C)NC(=O)Nc1cccc(Nc2ncc(F)c(NC(C)(C)CO)n2)c1`: the Potency entry in test [1] was “inactive”.

Consider `COc1cc2nc(-c3ccc(N4CCN(C)CC4)cc3)nc(NCCN3CCOCC3)c2cc1OC`, for which the Potency entry in test [1] was “inactive”.

Turning to `CC(C)(C)C(=O)Oc1ccc2c(c1)nc(NC(=O)c1cccc([N+](=O)[O-])c1)n2CCCO`, the Potency entry in test [1] is “inactive”.

Turning to `c1cc(-c2sc(-c3ccncc3)c(-c3ccncc3)c2-c2ccncc2)ccn1`, the Potency result in test [3] and in test [1] was “inactive” throughout.

Consider `C[C@H](NC(=O)c1sccc1OCc1ccc(Cl)cc1)c1ccccc1`, for which the Potency entry in test [3] and in test [1] was “inactive” in each case.

With `O=c1cc(CN2CCOCC2)occ1OCCCCCSc1ccnc2cc(C(F)(F)F)ccc12`, the Potency entry in test [1] is “inactive”.

For the molecule `Nc1ncnc2c1ncn2[C@@H]1O[C@H](CO)C[C@@H]1O`, the Potency entry in test [1] is “inactive”.

On to `O=c1[nH]cnc2c1ncn2[C@H]1CC[C@@H](CO)O1`, for which the call in test [5], in test [6] and in test [4] was inactive. The Potency result in test [1] is “inactive”.

`CN1CCN(CCOc2cc(OC3CCOCC3)c3c(Nc4c(Cl)ccc5c4OCO5)ncnc3c2)CC1`: the Potency in test [3] is 29.4 µM (active). Moreover, the Potency entry in test [1] was “inactive”.

Regarding `CC(C(=O)O)c1ccc(-c2ccccc2)c(F)c1` (configuration not stated), in test [1], the Potency entry was “inactive”.

In the case of `O=c1cc(N2CCOCC2)oc2c(-c3cccc4c3sc3ccccc34)cccc12`, the Potency result in test [3] and in test [1] was “inactive” in each case.

On to `O=c1c(-c2ccc(O)cc2)coc2cc(O[C@@H]3O[C@H](CO)[C@H](O)[C@H](O)[C@H]3O)ccc12`, for which, in test [1], the Potency result is “inactive”.

With `O=C(NCc1ccncc1)C12C[C@H]3C[C@@H](C1)CC(c1ccc(Cl)cc1)(C3)C2`, the Potency entry in test [3] and in test [1] was “inactive” each time.

With `O=C1NC(=O)C(=Cc2ccc3nccnc3c2)S1`, in test [1], the Potency entry was “inactive”.

As to `NC(CO)(CO)CCc1ccc(Sc2cccc(OCc3ccccc3)c2)cc1Cl`, the Potency entry in test [1] is “inactive”.

Consider `CC(C)[C@H](CO)Nc1nc(Nc2ccc(C(=O)O)c(Cl)c2)c2ncn(C(C)C)c2n1`, for which the Potency entry in test [3] and in test [1] was “inactive” throughout.

For `COc1cc(Nc2ncc(F)c(Nc3ccc4c(n3)NC(=O)C(C)(C)O4)n2)cc(OC)c1OC`, the Potency entry in test [1] was “inactive”.

For `CC=C(C)C(=O)O[C@H]1C(C)=C[C@]23C(=O)[C@@H](C=C(CO)[C@@H](O)[C@]12O)[C@H]1[C@@H](C[C@H]3C)C1(C)C`, the Potency result in test [1] is “inactive”.

As for `COc1cc2c(cc1OC)CN(CCc1ccc(NC(=O)c3cc(OC)c(OC)cc3NC(=O)c3cnc4ccccc4c3)cc1)CC2`, the Potency entry in test [3] and in test [1] was “inactive” throughout.

Values taken from PubChem BioAssay (NCATS).
